Screening results deposited in PubChem BioAssay by National Center for Advancing Translational Sciences (NCATS).
A selection: hits, their analogues and other compounds. The true share with any hit is near 21%.
Pf growth 96h – inhibits malaria parasite growth, 96 h. P. falciparum luciferase reporter growth, 96 h. hit rate 6.9% among 320,000. AID 504834. Potency, µM (series often up to 28.7 µM), usual class: inhibitors; active = well fitted inhibition curve with a large enough effect; inconclusive = small, poorly fitted or top-dose-only effect, or another doubt; inactive = no such curve, though single readings can be large or run the other way
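Two-generation exposure (96 h) targets delayed-death phenotype. Reporter parasites carrying integrated firefly luciferase, in red cells at 2% hematocrit and 0.05% parasitemia final, kept at 37 C, 5% CO2; luminescence loss indicates inhibition.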
NS1 function inh – inhibitors of influenza NS1 protein function. Potency, µM (series often up to 46.1 µM). hit rate 0.4% among 270,000; also: actives are rising curves; nearly all actives have a fitted effect of over 50% in size
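Compounds were scored for reversing the slow growth caused by influenza A NS1 in S. cerevisiae, measured by optical density at 600 nm. Assay medium contained 2% galactose at pH 6.0; NS1-free yeast of the same strain were the positive control.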
Pf growth 48h – inhibits P. falciparum growth in the first generation, 48 h; P. falciparum luciferase growth in erythrocytes, 48 h; Potency, µM (highest dose often 28.7 µM), hits mostly inhibitors; hit rate 5.9% among 310,000; active = well fitted inhibition curve with a large enough effect; inconclusive = small, poorly fitted or top-dose-only effect, or another doubt; inactive = no such curve, though single readings can be large or run the other way
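Parasite viability was followed by luminescence of a genomically integrated firefly luciferase. Cultures held 0.1% parasitemia at 2% hematocrit (final), incubated under 5% CO2 at 37 C.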
CHX counter-1 – affects cycloheximide protein synthesis inhibition readout, counter-screen; AID 2314; cell reporter, cycloheximide protein synthesis inhibition counterscreen; hit rate 12% among 300,000; max response, %; in the data active = max response mostly above about 13%, no sharp cut-off; inactive = mostly below about 14%; also: read at 38.3 µM for the half of the compounds with a filed dose
SARS PLpro yeast – blocks SARS-CoV papain-like protease in a yeast assay; S. cerevisiae expressing SARS-CoV PLpro, growth rescue; Potency, µM (titrated, usually from 32.9 µM), hits mostly activators; hit rate 0.19% among 330,000; also: nearly all actives have a fitted effect of over 55% in size
Shiga toxin inh – inhibitors of Shiga toxin in Vero cells; Vero cells, Shiga toxin protein synthesis inhibition reporter; inhibition, % at 38.7 µM; hit rate 9.2% among 290,000; AID 2315; in the data active = inhibition mostly above about 28%, no sharp cut-off; inactive = mostly below about 43%
CHX counter-2 – protein synthesis counter-screen activity for Shiga toxin hits; shares compounds with Shiga toxin inh; Cycloheximide counterscreen, protein synthesis reporter, Shiga toxin assay; Potency, µM (top dose mostly 38.3 µM), usual class: activators; hit rate 3% among 510; AID 2318
Hits are given with their value; [ ] = remark or other dose. Unless noted, calls follow the shape of the full dose curve.

Results for COc1ccc(NC(=O)CN(C)S(=O)(=O)c2ccc(Br)s2)cc1OC ?
Pf growth 96h: inactive; NS1 function inh: inactive; Pf growth 48h: inactive; CHX counter-1: inactive; SARS PLpro yeast: inactive; Shiga toxin inh: 34; CHX counter-2: inactive

What do the screens show for `Cc1noc(/C=C/c2ccco2)c1S(=O)(=O)N1CCC(C(=O)N(C)Cc2ccccc2)CC1`?
Pf growth 96h: inactive; NS1 function inh: inactive; Pf growth 48h: 1.9µM; CHX counter-1: inactive; SARS PLpro yeast: inactive; Shiga toxin inh: 40; CHX counter-2: inconclusive

Results for Cc1ccccc1S(=O)(=O)Cc1ccc(C(=O)NC2CC2)o1 ?
Pf growth 96h: inactive; NS1 function inh: inactive; Pf growth 48h: inactive; CHX counter-1: inactive; SARS PLpro yeast: inactive; Shiga toxin inh: inactive

What do the screens show for `Cc1ccccc1CSc1n[nH]c(NS(=O)(=O)c2ccccc2)n1`?
Pf growth 96h: inactive; NS1 function inh: inactive; Pf growth 48h: inactive; CHX counter-1: inactive; SARS PLpro yeast: inactive; Shiga toxin inh: inactive

How did COc1ccccc1CN(C)S(=O)(=O)c1cccs1 do in these assays?
Pf growth 96h: inactive; NS1 function inh: inactive; Pf growth 48h: inactive; CHX counter-1: inactive; SARS PLpro yeast: inactive; Shiga toxin inh: 68.6; CHX counter-2: inactive

How did CCC(C)c1cc([N+](=O)[O-])cc([N+](=O)[O-])c1OC(C)=O (stereo not drawn) do in these assays?
CHX counter-1: inactive; Shiga toxin inh: 25; CHX counter-2: inactive

Results for O=C(C[C@@H]1C/C=C\C[C@H](Cc2ccc(F)cc2)C(=O)OC[C@@H](c2ccccc2)NC1=O)NCCO ?
SARS PLpro yeast: inactive

Results for Nc1cc(N)cc(C(=O)OCC(=O)Nc2cc(S(=O)(=O)N3CCCCC3)ccc2Cl)c1 ?
Pf growth 96h: inconclusive; Pf growth 48h: inactive; CHX counter-1: inactive; SARS PLpro yeast: inactive; Shiga toxin inh: inactive

What do the screens show for `COc1cc(/C=N/Nc2ccc(C(F)(F)F)cn2)cc(OC)c1O`?
Pf growth 96h: inconclusive; Pf growth 48h: inconclusive; CHX counter-1: inactive; SARS PLpro yeast: inactive; Shiga toxin inh: inactive

Results for CCOC(=O)c1[nH]c(C)c(C(=O)N2CCc3c([nH]c4ccccc34)C2c2ccccn2)c1C (stereo not drawn) ?
Pf growth 96h: inconclusive; NS1 function inh: inactive; Pf growth 48h: inconclusive; CHX counter-1: inactive; SARS PLpro yeast: inactive; Shiga toxin inh: inactive

What do the screens show for `O=c1[nH]c(=S)[nH]c(O)c1N=Nc1ccc(S(=O)(=O)N2CCOCC2)cc1`?
Pf growth 96h: inconclusive; NS1 function inh: inactive; Pf growth 48h: inconclusive; CHX counter-1: inactive; SARS PLpro yeast: inactive; Shiga toxin inh: inactive

Results for O=S(=O)(c1ccsc1)N1CC=C(c2ccccc2)CC1 ?
Pf growth 96h: inactive; NS1 function inh: inactive; Pf growth 48h: inactive; CHX counter-1: inactive; SARS PLpro yeast: inactive; Shiga toxin inh: 35; CHX counter-2: inconclusive

What do the screens show for `COc1ccc(Nc2ccc(S(=O)(=O)N3CCCCC3)cc2[N+](=O)[O-])cc1`?
Pf growth 96h: inactive; NS1 function inh: inactive; Pf growth 48h: inactive; CHX counter-1: inactive; SARS PLpro yeast: inactive; Shiga toxin inh: inactive

Results for Clc1nssc1=Nc1ccc(Br)cc1 ?
Pf growth 96h: inactive; Pf growth 48h: inactive; CHX counter-1: inactive; SARS PLpro yeast: inactive; Shiga toxin inh: 59.0; CHX counter-2: inactive

How did CC(=O)Nc1ccc(NC(=O)COC(=O)c2cc(S(=O)(=O)N(C)C)ccc2N2CCCC2)cc1 do in these assays?
Pf growth 96h: inactive; Pf growth 48h: inactive; SARS PLpro yeast: inactive

What do the screens show for `CCc1ccccc1NC(=O)Cn1nnc(-c2cccs2)n1`?
Pf growth 96h: inconclusive; NS1 function inh: inactive; Pf growth 48h: inconclusive; CHX counter-1: inactive; SARS PLpro yeast: inactive; Shiga toxin inh: 48.5; CHX counter-2: inactive

What do the screens show for `COc1ccccc1N1CCN(S(=O)(=O)c2ccc(NC(C)=O)cc2)CC1`?
Pf growth 96h: inactive; NS1 function inh: inactive; Pf growth 48h: inconclusive; CHX counter-1: inactive; SARS PLpro yeast: inactive; Shiga toxin inh: inactive

How did NC12CC3CC(C1)CC(CC(=O)O)(C3)C2 do in these assays?
Pf growth 96h: inactive; Pf growth 48h: inactive; CHX counter-1: inactive; SARS PLpro yeast: inactive; Shiga toxin inh: inactive

How did COC(=O)c1ccccc1NC(=O)c1ccc(F)cc1 do in these assays?
Pf growth 96h: inactive; NS1 function inh: inactive; Pf growth 48h: inactive; CHX counter-1: inactive; SARS PLpro yeast: inactive; Shiga toxin inh: inactive

How did COc1ccc(C(=O)Nc2ccc3c(c2)Cc2ccccc2-3)cc1 do in these assays?
Pf growth 96h: inactive; NS1 function inh: inactive; Pf growth 48h: inactive; CHX counter-1: inactive; SARS PLpro yeast: inactive; Shiga toxin inh: inactive

How did CCOc1cccc(-c2cc(C(=O)NN)[nH]n2)c1 do in these assays?
Pf growth 96h: inconclusive; NS1 function inh: inactive; Pf growth 48h: inactive; CHX counter-1: inactive; SARS PLpro yeast: inactive; Shiga toxin inh: inactive

How did CC(=O)Nc1ccc(C2(O)COc3ccccc3O2)cc1 (stereo not drawn) do in these assays?
Pf growth 96h: inconclusive; NS1 function inh: inactive; Pf growth 48h: inactive; CHX counter-1: inactive; SARS PLpro yeast: inactive; Shiga toxin inh: 131.6; CHX counter-2: inactive

Results for O=c1n(Cc2ccc(F)cc2)nc2n1-c1ccccc1SC2 ?
Pf growth 96h: inactive; NS1 function inh: inactive; Pf growth 48h: inactive; CHX counter-1: inactive; SARS PLpro yeast: inactive; Shiga toxin inh: 31.2; CHX counter-2: inactive

How did C[C@@H]1CCC(=O)N(CC[C@H](Sc2ccc(Br)cc2)c2ccccc2)CC1 do in these assays?
Pf growth 96h: inconclusive; Pf growth 48h: inconclusive; SARS PLpro yeast: inactive

What do the screens show for `CN(C)S(=O)(=O)c1ccc(C(=O)OCC(=O)c2ccc3c(c2)NC(=O)CO3)cc1`?
Pf growth 96h: inactive; NS1 function inh: inactive; Pf growth 48h: inactive; CHX counter-1: inactive; SARS PLpro yeast: inactive; Shiga toxin inh: 42; CHX counter-2: inactive

What do the screens show for `COc1ccc(C/C(O)=C(\C#N)c2nc3ccccc3s2)cc1`?
Pf growth 96h: inactive; NS1 function inh: inactive; Pf growth 48h: inactive; CHX counter-1: inactive; SARS PLpro yeast: inactive; Shiga toxin inh: 34; CHX counter-2: inactive

What do the screens show for `O=C(O)Cn1nnc(-c2ccc(OCc3ccccc3Cl)cc2)n1`?
Pf growth 96h: inactive; NS1 function inh: inactive; Pf growth 48h: inactive[0.00184 µM]; CHX counter-1: inactive; SARS PLpro yeast: inactive; Shiga toxin inh: 39.9; CHX counter-2: inactive

What do the screens show for `COC(=O)C1=C(SC)N(c2ccccc2)C(c2ccccc2)CC1=O` (stereo not drawn)?
Pf growth 96h: inactive; NS1 function inh: inactive; Pf growth 48h: inconclusive; CHX counter-1: inactive; SARS PLpro yeast: inactive; Shiga toxin inh: inactive

Results for CCOC(=O)N1CCN(C(=O)CCC(=O)c2ccc(OCC)cc2)CC1 ?
Pf growth 96h: inactive; NS1 function inh: inactive; Pf growth 48h: inactive; CHX counter-1: inactive; SARS PLpro yeast: inactive; Shiga toxin inh: 41; CHX counter-2: inactive

Results for CSc1ccc(/C=C(\C#N)C(=O)NC2CCCCC2C)cc1 (stereo not drawn) ?
Pf growth 96h: inconclusive; NS1 function inh: inactive; Pf growth 48h: inconclusive; CHX counter-1: inactive; SARS PLpro yeast: inactive; Shiga toxin inh: 26.6; CHX counter-2: inactive

What do the screens show for `CC(=O)NCCC(=O)Nc1cc(S(=O)(=O)N2CCOCC2)ccc1Oc1ccc(F)cc1`?
Pf growth 96h: inactive; Pf growth 48h: inconclusive; SARS PLpro yeast: inactive
